Shown are actives, neighbours in structure and some others; about 2.1% of the full set was active somewhere.
Abeta yeast res = restores growth of yeast expressing A-beta42 peptide; yeast expressing A-beta42, growth rescue, OD600, 48 h; response scale: 0% DMSO, 100% iron-clioquinol control; Potency, µM (titrated, usually from 46.1 µM), usual class: activators; 410,000 tested, 0.063% active; AID 1347071; also: nearly all actives have a fitted effect of over 55% in size
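Growth rescue measured by 600 nm absorbance after 48 h yeast culture at 30 C with compound. Values normalized between DMSO and an equimolar ferric chloride plus clioquinol control.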
TDP43 rescue = rescues yeast growth from TDP-43 toxicity; TDP-43 expressing yeast growth rescue, BacTiter-Glo, 24 h; Potency, µM (titrated, usually from 46.1 µM), usual class: activators; 410,000 tested, 1.8% active; AID 652104; also: nearly all actives have a fitted effect of over 50% in size
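Yeast expressing TDP-43 (pregrown in raffinose, seeded at OD600=0.02 in galactose medium) exposed to compounds 24 hr at 30 deg C. Growth read by BacTiter-Glo luminescence; rescue of toxicity appears as increased signal.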
FUS yeast rescue = FUS proteinopathy suppression in yeast | 390,000 tested, 0.24% active | Potency, µM (doses to about 76.6 µM), usual class: activators | S. cerevisiae FUS-expressing, growth rescue, OD600, 24 h | AID 1347120; also: nearly all actives have a fitted effect of over 55% in size
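Absorbance at 600 nm, taken 24hr after compound addition, measured rescue of FUS-yeast growth at 30C. Induction used 2% galactose with seeding at OD 0.005. Controls: CP55940 from 92uM final, DMSO only.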
PTAP TSG101 blk = blocks PTAP/TSG101 interaction to inhibit HIV-1 budding; Q99816; Fluorescence polarization, FITC-PTAP peptide / Tsg101 binding; Potency, µM (highest dose often 115 µM), hits mostly inhibitors; 340,000 tested, under 10 active; AID 493005; active = well fitted inhibition curve with a large enough effect in the main read-out, with a control signal flat, not every such curve was filed as active; inconclusive = small, poorly fitted or top-dose-only effect, or effect the other way, or a change in a side signal; inactive = no such curve, though single readings can be large or run the other way
Target sequence (Q99816 whole entry, looked up): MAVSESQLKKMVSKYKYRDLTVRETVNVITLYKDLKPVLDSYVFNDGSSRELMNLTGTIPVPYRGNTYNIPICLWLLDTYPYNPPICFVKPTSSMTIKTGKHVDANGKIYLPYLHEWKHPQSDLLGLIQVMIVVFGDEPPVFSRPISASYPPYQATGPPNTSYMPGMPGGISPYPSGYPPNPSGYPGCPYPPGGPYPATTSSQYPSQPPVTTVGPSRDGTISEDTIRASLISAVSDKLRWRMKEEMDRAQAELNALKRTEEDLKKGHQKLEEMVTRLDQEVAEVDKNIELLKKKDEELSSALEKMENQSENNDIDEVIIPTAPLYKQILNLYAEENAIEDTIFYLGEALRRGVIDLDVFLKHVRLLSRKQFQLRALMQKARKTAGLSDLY
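Steps: Tsg101 binding domain dispensed (10 uM final), compounds pinned in DMSO, FITC-labeled PTAP-motif peptide added (50 nM final); after 20 min binding at room temperature, polarization measured.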
aSyn rescue = inhibitors of alpha-synuclein toxicity in yeast; 370,000 tested, 0.14% active; Potency, µM (series often up to 46.1 µM), most hits filed as activators; AID 652106; Yeast expressing alpha-synuclein, growth rescue, BacTiter-Glo, 24 h; also: nearly all actives have a fitted effect of over 65% in size
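Readout is rescue of growth in alpha-synuclein-expressing yeast, so inhibitors of toxicity appear as activators. Growth after 24 hr at 30 deg C in galactose medium is quantified by luminescence.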
Each line names hits and unclear results; the compound was inactive in the other large screens. Unless noted, calls follow the shape of the dose curve; as a rule, active = well fitted curve in the direction sought with a large enough effect; inconclusive = small, poorly fitted or top-dose-only effect, or another doubt; inactive = no such curve, though single readings can be large; an effect the other way counts as inactive or inconclusive.

O=C(CCc1nc2ccccc2[nH]1)N1CCN(C(=O)c2ccco2)CC1	none
COc1ccc(-n2cc(C(=O)N(CCN(C)C)Cc3ccccc3)c3ccccc3c2=O)cc1	none (no result: PTAP TSG101 blk, aSyn rescue)
Cc1cc(=O)oc2cc(OCCc3ccccc3)ccc12	TDP43 rescue 13µM
CNc1nc2sc3c(c2c(=O)n1C)CC(C)(C)SC3	TDP43 rescue 12.6µM
CN1CCN(c2nc(C(N)=O)cc(-c3ccccc3)n2)CC1	none
COc1cc2ccccc2cc1C(=O)N/N=C/c1cccs1	none (no result: PTAP TSG101 blk)
Cc1cccc(C)c1-n1nnnc1C1c2ccccc2C(=O)N1CCCN1CCOCC1 (configuration not stated)	none (no result: PTAP TSG101 blk)
CC(C)(C)c1ccc(-n2nc(C#N)c(Cl)cc2=O)cc1	TDP43 rescue 3.55µM
COC(=O)[C@]12C[C@H](CC(=O)N3CCCCC3)C(=O)N(CCC3=CCCCC3)C1=C[C@H](C(C)C)O[C@@H]2C1CC1	none (no result: Abeta yeast res, TDP43 rescue, PTAP TSG101 blk, aSyn rescue)
S=c1[nH]c2ccccc2n2cccc12	Abeta yeast res 11.2µM, TDP43 rescue 12.6µM
Cc1cc(C(=O)NC2CCC(C)CC2)c(C)o1 (configuration not stated)	TDP43 rescue 13µM, aSyn rescue inconclusive
Cc1cc(=O)oc2cc(OCCCC[n+]3ccccc3)ccc12	none
CN(C)N=Nc1ccc(/C=C2\C=Cc3ccccc32)cc1	none (no result: Abeta yeast res, TDP43 rescue, FUS yeast rescue, PTAP TSG101 blk)
CCOC(=O)c1c(C)[nH]c(CCC(=O)Nc2ccccc2C(=O)OC)c1C	TDP43 rescue inconclusive (no result: PTAP TSG101 blk, aSyn rescue)
CN(C(=O)CSc1nc2ccccc2n1CC(=O)N(C)C1CCCCC1)c1ccccc1	none (no result: PTAP TSG101 blk, aSyn rescue)
Cc1c(C(=O)N2CCN(c3ccccc3)CC2)oc2c(Cl)cccc12	TDP43 rescue inconclusive
O=C1C=C(NCc2ccccc2)CCC1	none (no result: FUS yeast rescue)
O=C(O)c1ccccc1N=Nc1ccc(O)cc1	none
COc1ccc(C=O)cc1COc1ccc2c(c1)OCO2	TDP43 rescue 14.1µM
Cc1ccc(S(=O)(=O)N2CN(Cc3ccco3)c3nc4ccccc4nc32)cc1	none
O=C(C[n+]1ccncc1)c1cccc2ccccc12	none (no result: Abeta yeast res, TDP43 rescue, FUS yeast rescue, PTAP TSG101 blk)
Cc1nn(C)c(C(=O)Nc2ccc(S(=O)(=O)NC34CC5CC(CC(C5)C3)C4)cc2)c1Br	Abeta yeast res inconclusive, aSyn rescue 22.4µM
CCc1cc(C(=O)N2CCN(S(=O)(=O)c3cc(C)ccc3C)CC2)sc1C	aSyn rescue inconclusive
COC(=O)c1ccccc1NC(=S)NC(=O)COc1ccccc1Cl	none (no result: FUS yeast rescue)
CCOc1ccc(CCN2C(=O)C(=O)N([C@@H](Cc3ccc(O)cc3)CN3CCC[C@H]3CN3C(=O)C(=O)NC[C@@H]3Cc3ccccc3)C[C@@H]2Cc2ccc(O)cc2)cc1	FUS yeast rescue inconclusive (no result: PTAP TSG101 blk)
CC1CCCCC1NC(=O)COC(=O)c1ccc(N(C)C)cc1 (configuration not stated)	TDP43 rescue 16µM
CCCC(=O)Nc1nc(-c2ccccc2)ns1	TDP43 rescue 15.8µM (no result: FUS yeast rescue)
Cc1ccc(NC(=O)COC(=O)c2cc(Cl)ccc2[N+](=O)[O-])cc1	TDP43 rescue 17.8µM (no result: FUS yeast rescue)
S=C(NC1CCCCC1)NC1CC2C=CC1C2 (configuration not stated)	Abeta yeast res 11.2µM
NS(=O)(=O)c1ccc(NC(=O)CSc2nnc(-c3cccs3)o2)cc1	none (no result: Abeta yeast res, TDP43 rescue, PTAP TSG101 blk, aSyn rescue)
CCn1c(-c2cc(-c3ccc(OC(C)C)cc3)nc3ccccc23)n[nH]c1=S	TDP43 rescue inconclusive, FUS yeast rescue 35.5µM
CC(OC(=O)CCc1c[nH]c2ccccc12)C(=O)c1ccccc1 (configuration not stated)	TDP43 rescue 35µM
CCc1ccccc1NC(=O)C1C(c2ccccc2)C1(Cl)Cl (configuration not stated)	none
Cn1c(=S)[nH]c2ccccc21	none
